Measurements published in PubChem BioAssay (NCI).
Compounds without any hit were thinned out: in the full panel of roughly 79,000, 15% have a hit. Unmarked numbers belong to inactive results. Calls of active or inactive are those of the source. Cut-off read from the data, not from the text of the source: active = growth inhibition above about 70%; inactive = the rest.

experiment: NCI Yeast Anticancer Drug Screen. Data for the mlh1 rad18 strain (AID 175); conditions: S. cerevisiae mlh1 rad18 strain growth inhibition; at 50.0 µM; active compounds read high
Procedure, shortened: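 Compound-treated yeast growth, normalised to vehicle controls. Strain bears defined DNA repair mutations.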

| Compound | growth inhibition |
| --- | --- |
| Clc1ccc(-c2nc3ccc(Cl)cc3[nH]2)cc1 | 35.3% |
| O=C1c2ccccc2NC(=O)C2C1C(c1ccccc1)CC2(O)c1ccccc1 (stereo not given) | 32.5% |
| COc1ccc(CC2C(=O)NC(C)C(=O)N(C)C3Cc4ccc(cc4)Oc4cc(ccc4O)CC(C(=O)NC(C)C(=O)NC(C)C(=O)N2C)N(C)C3=O)cc1 (stereo not given) | 53.5% |
| O=C1c2cccnc2-c2nccc3c2c1nc1cc(Br)ccc13 | 77.2% (active) |
| CCN(C(=O)O)c1ccc(/C=C/c2ccnc3ccccc23)cc1 | 29.4% |
| O=C(/C=C/c1cccc(Cl)c1)c1ccccc1 | 99.4% (active) |
| O.O.O=C(O)C(O)C(O)C(OC1OC(CO)C(O)C(O)C1O)C(O)CO.O=C(O)C(O)C(O)C(OC1OC(CO)C(O)C(O)C1O)C(O)CO.[NH-]C1CCCCC1[NH-].[Pt+2] (stereo not given) | 99.2% (active) |
| O=C(N=c1sc2ccccc2s1)N=c1sc2ccccc2s1 | 50% |
| Cc1ccsc1/C=N/Nc1ccc2ccccc2n1 | 23.4% |
| CC(C)(C)C1=NC(=S)SC2=NC(=O)C3(NN21)c1ccccc1-c1ccccc13 | 94.9% (active) |
| COC(=O)c1ccc(OC)cc1 | 16.2% |
| Cc1ccc(/C=C2\CN(C)CC3=C2NC(=S)NC3c2ccc(C)cc2)cc1 (stereo not given) | 58.3% |
| O=C1NC(=O)/C(=C/C=C/c2ccccc2)S1 | 90.2% (active) |
| Nc1ccc(Cc2ccc(N)cc2[N+](=O)[O-])c([N+](=O)[O-])c1 | -18.9% |
| COc1ccccc1/C=C\C(=O)c1ccccc1 | 98.8% (active) |
